In PubChem BioAssay (NCI) one finds growth inhibition data, which are given here for 20 compounds.

Compounds without any hit were thinned out: in the full panel of roughly 79,000, 15% have a hit. A number with no mark means an inactive call. Active and inactive are the calls of the source. No stated cut-off is given here; in the data, active means growth inhibition above about 70%; inactive means the rest.

A short description of one test: NCI Yeast Anticancer Drug Screen. Data for the sgs1 mgt1 strain (AID 161).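 Further: 0% = growth of cultures given vehicle only.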 The following applies: S. cerevisiae sgs1 mgt1 strain, at 5.0 µM (retest, dose inferred, filed as 0.5), stronger effect = higher value. The procedure: Growth inhibition of yeast strains with defined genetic alterations is measured as a screen for potential anti-cancer activity. Selected strains with alterations in DNA damage repair or cell cycle control were exposed to compounds and growth inhibition was measured relative to vehicle treated controls. The strain used in this assay is sgs1 mgt1
Regarding `O=C(O)c1ccc([Se][Se]c2ccc(C(=O)O)cc2)cc1`, the growth inhibition was 58%.
On to `CC1(C)C2CCC([CH2][Hg][Cl])C1C2` (stereo not given), for which the growth inhibition is 100% (active).
Turning to `Nc1nc(N)c(-c2ccc(Cl)c(Cl)c2)c(COc2cccc(CNS(=O)(=O)c3ccc(S(=O)(=O)F)cc3)c2)n1`, the growth inhibition is -2%.
On the same count and under the same terms, the same measure for `C[N+](C)(C)CC1CCCC(C[N+](C)(C)C)C1O` (stereo not given): 0%; for `C[CH2][Sn]([CH2]C)[O][Sn]([Cl])([CH2]C)[CH2]C`: 37%.
Same read-out and setting: for `O=[N+]([O-])/C=C/c1ccccc1Cl` the value was 67%; for `N#CC(C#N)=Cc1c(O)ccc2ccccc12`, 2%; for `CC/C(=C/c1ccc(OC)cc1OC)[N+](=O)[O-]`, 51%.
For `CC(=O)[C-](Cl)C(C)=O.CC(=O)[C-](Cl)C(C)=O.CC(=O)[C-](Cl)C(C)=O.[Ru+3]`, the growth inhibition was 16%.
Take `C[SH+]c1ccccc1N=Cc1ccccn1.C[SH+]c1ccccc1N=Cc1ccccn1.[Ni+2].[O-][Cl+3]([O-])([O-])[O-]`: the growth inhibition is -1%.

The same test, now with this note: S. cerevisiae sgs1 mgt1 strain, at 50.0 µM (retest, dose inferred, filed as 5.0), stronger effect = higher value.
On to `O=C(O)c1ccc([Se][Se]c2ccc(C(=O)O)cc2)cc1`, for which the growth inhibition was 99% (active).
For the compound `CC1(C)C2CCC([CH2][Hg][Cl])C1C2` (stereo not given), the growth inhibition was 97% (active).
For the compound `Nc1nc(N)c(-c2ccc(Cl)c(Cl)c2)c(COc2cccc(CNS(=O)(=O)c3ccc(S(=O)(=O)F)cc3)c2)n1`, the growth inhibition is 65%.
Take `C[N+](C)(C)CC1CCCC(C[N+](C)(C)C)C1O` (stereo not given): the growth inhibition is 81% (active).
The same measure, in the same setting: the same measure for `C[CH2][Sn]([CH2]C)[O][Sn]([Cl])([CH2]C)[CH2]C`: 97% (active); for `O=[N+]([O-])/C=C/c1ccccc1Cl`: 98% (active).
On the same count and under the same terms, the same measure for `N#CC(C#N)=Cc1c(O)ccc2ccccc12`: 32%; for `CC/C(=C/c1ccc(OC)cc1OC)[N+](=O)[O-]`: 98% (active).
The same measure, in the same setting: for `CC(=O)[C-](Cl)C(C)=O.CC(=O)[C-](Cl)C(C)=O.CC(=O)[C-](Cl)C(C)=O.[Ru+3]` the value was 99% (active); for `C[SH+]c1ccccc1N=Cc1ccccn1.C[SH+]c1ccccc1N=Cc1ccccn1.[Ni+2].[O-][Cl+3]([O-])([O-])[O-]`, 12%.

The test is the same for the next values; noted with them: S. cerevisiae sgs1 mgt1 strain, at 50.0 µM, stronger effect = higher value.
Consider `O=C(O)c1ccc([Se][Se]c2ccc(C(=O)O)cc2)cc1`, for which the growth inhibition is 93.3% (active).
Take `CCOP(=O)(OCC)/C(=C/c1cccs1)CC(C)=O`: the growth inhibition was -27.9%.
With `CC1(C)C2CCC([CH2][Hg][Cl])C1C2` (stereo not given), the growth inhibition is 99.2% (active).
Turning to `[O-][n+]1c2ccccc2nn1-c1ccc(N(CCCl)CCCl)cc1`, the growth inhibition was -2.05%.
In the case of `Cc1cc(C)n(SC(Cl)(Cl)Cl)n1`, the growth inhibition is -15.3%.
On to `O=C(O)CN(CCN(CC(=O)O)CC(=O)O)CC(=O)O.[Ni+2]`, for which the growth inhibition is -11.5%.
Consider `Nc1nc(N)c(-c2ccc(Cl)c(Cl)c2)c(COc2cccc(CNS(=O)(=O)c3ccc(S(=O)(=O)F)cc3)c2)n1`, for which the growth inhibition is 58%.
With `C[N+](C)(C)CC1CCCC(C[N+](C)(C)C)C1O` (stereo not given), the growth inhibition was 76% (active).
Turning to `O=C(Cl)C1CCC1`, the growth inhibition was 10.1%.
With `C[CH2][Sn]([CH2]C)[O][Sn]([Cl])([CH2]C)[CH2]C`, the growth inhibition was 87.5% (active).
In the case of `Cc1ccc(OP(=O)(Oc2ccc(C)c(C)c2)Oc2ccc(C)c(C)c2)cc1C`, the growth inhibition is -9.15%.
For `O=[N+]([O-])/C=C/c1ccccc1Cl`, the growth inhibition is 93.3% (active).
Regarding `N#CC(C#N)=Cc1c(O)ccc2ccccc12`, the growth inhibition is 66%.
`C/C=C1/CN2CCC34c5ccccc5N(C)C23C2CC1C4(C(=O)OC)C(O)O2` (stereo not given): the growth inhibition was -24.7%.
Turning to `CNC1(c2ccccc2)CC1`, the growth inhibition is 0.95%.
With `O=C(O)c1cc[c]([Hg][S]c2ncnc3nc[nH]c23)cc1`, the growth inhibition was 98.6% (active).
With `CC/C(=C/c1ccc(OC)cc1OC)[N+](=O)[O-]`, the growth inhibition is 99% (active).
As to `CC(=O)[C-](Cl)C(C)=O.CC(=O)[C-](Cl)C(C)=O.CC(=O)[C-](Cl)C(C)=O.[Ru+3]`, the growth inhibition was 53.8%.
On to `C[SH+]c1ccccc1N=Cc1ccccn1.C[SH+]c1ccccc1N=Cc1ccccn1.[Ni+2].[O-][Cl+3]([O-])([O-])[O-]`, for which the growth inhibition is 99.5% (active).
Regarding `S=C=NCc1ccccc1`, the growth inhibition is 20.4%.
